# Shown are actives, neighbours in structure and some others; about 1.2% of the full set was active somewhere.
# BH1578 lux ind: inducers of Vibrio cholerae quorum light production without autoinducers, primary screen, BH1578 luxS cqsA deficient, single point. V. cholerae BH1578 lux reporter, luminescence, 6 h. AID 588436, 2011. 350,000 tested, 0.16% active. activation, % at 18.7 µM; in the data active means activation mostly above about 9.7%, no sharp cut-off
# Yp Topo-I inh: Yersinia pestis topoisomerase I inhibitors, primary screen, biochemical, cleavage product accumulation, plate reader, single point; activity, % at 10 µM; Y. pestis Topo-I cleavage product accumulation; 360,000 tested, 0.064% active; AID 504884, 2011; in the data active means activity above about 50%, passing the limit was not always enough
# TcdB inh: TcdB glycohydrolase inhibitors, primary screen, biochemical, single point, plate reader. Toxin B (Clostridioides difficile), P18177. TcdB glycohydrolase enzymatic assay. inhibition, % at 9.99 µM. 350,000 tested, 0.24% active; in the data active means inhibition above about 10%
# Mtb BioA inh: M. tuberculosis BioA enzyme inhibitors, primary screen, biochemical, plate reader, single point, HTS; 7,8-diaminopelargonic acid synthase BioA (Mycobacterium tuberculosis); purified M. tuberculosis BioA enzyme; inhibition, % at 9.99 µM; 360,000 tested, 0.096% active; AID 602481, 2012; in the data active means inhibition above about 40%
# PfHsp40 rescue: rescue of yeast from PfHsp40 toxicity, primary screen, S. cerevisiae, ATP luminescence; S. cerevisiae expressing PfHsp40, growth rescue; growth rescue, % at 12.5 µM; 340,000 tested, 0.68% active; in the data active means growth rescue above about 28%, passing the limit was not always enough;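 further: yeast W303a lacking pdr1 and pdr3 grown in galactose medium; growth measured after three days at 30 °C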
# DUSP3 inh: VHR1 phosphatase inhibitors, primary screen, biochemical, absorbance, uHTS; Dual specificity protein phosphatase 3 (Homo sapiens), P51452; recombinant VHR phosphatase, pNPP absorbance; inhibition, % at 13.3 µM; 290,000 tested, 0.52% active; in the data active means inhibition above about 50%
# Target sequence (P51452 whole entry, looked up): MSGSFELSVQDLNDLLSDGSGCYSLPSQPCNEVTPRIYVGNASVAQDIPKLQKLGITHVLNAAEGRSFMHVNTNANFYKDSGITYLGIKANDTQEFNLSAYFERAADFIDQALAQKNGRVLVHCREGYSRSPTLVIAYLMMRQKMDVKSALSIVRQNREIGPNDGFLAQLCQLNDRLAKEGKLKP
# An asterisk follows results filed as active; i = inactive; . = not tested or not shown; ! = not confirmed by another sample.
SMILES,BH1578 lux ind,Yp Topo-I inh,TcdB inh,Mtb BioA inh,PfHsp40 rescue,DUSP3 inh
O=C(CSc1nnc(-c2ccccc2Cl)o1)N1CCCC1,-1,2,3,4,0,56*
CN(C)P1(N(C)C)=Nc2c(c(N)nn2C)C(c2ccccc2)=N1,-1,-2,2,-1,39*!,-2
CCOC(=O)/C(=N/Nc1ccc(Br)cc1)N1CC(C)OC(C)C1 (stereo not drawn),.,10,34*,.,36*,.
COc1cccc(CNC(=O)CSc2nc3c(oc4ccccc43)c(=O)n2CC2CCCO2)c1 (stereo not drawn),0,-6,1,-1,1,.
CCCc1cc(=O)[nH]c(SCC(=O)N2CCc3ccccc32)n1,1,9,-3,7,-1,.
Cc1nn(Cc2c(Cl)cccc2Cl)c(C)c1NC(=O)/C=C/c1cnn(C)c1C,-1,9,.,-1,0,30
Cc1ccc(/C=C/C(=O)Nc2nnc(C)s2)o1,i,0,.,.,0,-5
O=[N+]([O-])c1ccc(NC(=S)NCc2ccc(F)cc2)cc1,i,-16,1,4,109*,38
Fc1ccc(C2=NOC(c3nnc(-c4ccccc4)o3)C2)cc1 (stereo not drawn),i,7,-4,-1,2,-21
CCC(=O)Nc1ccc2c(c1)OC[C@@H](C)N(C(=O)NC(C)C)C[C@H](C)[C@H](OC)CN(C)C2=O,.,.,15*,-2,.,.
CCCCNC(=O)CSc1nc2ccc(N3CCOCC3)cc2c(=O)n1CCc1ccccc1,0,-1,.,1,1,19
Cc1cc(C)nc(Nc2ccccc2Cl)n1,i,-8,-1,-2,0,-37
CC1(C)Cc2c(cnn2-c2ccc(F)cc2)C(NC(=O)c2ccco2)C1 (stereo not drawn),i,-1,0,3,0,33
C/C(=N/NC(=O)c1nnn(-c2nonc2N)c1COc1ccccc1)c1ccccc1Cl,0,-4,0,2,0,57*
Cn1cncc1C#Cc1c(-c2ccc(S(C)(=O)=O)cc2)sc2ccccc12,i,-8,1,-1,2,.
Cc1noc(C)c1S(=O)(=O)N(CC(=O)N1CCc2ccccc21)c1ccc(C(C)C)cc1,-1,-2,0,0,0,21
CN(C)CCNc1cccc2sc3ccc(O)cc3c(=O)c12,.,.,39*,.,.,.
Cc1ccccc1-c1nnc2c3ccccc3c(C)nn12,-1,2,.,.,2,4
O=C(COC(=O)c1ccc([N+](=O)[O-])o1)Nc1cccc2ccccc12,i,-7,0,.,80*,10
CCc1onc(C)c1C(=O)O,0,0,-1,0,-1,22
Cc1ccc(CN2CCN(Cc3cn[nH]c3C3CCCCC3)CC2CCO)cc1 (stereo not drawn),4,26,0,0,4,52*
Cc1cc(NC(=O)Nc2cccc(Cl)c2)n(-c2ccccc2)n1,i,9,1,.,-1,10
CC(C(=O)NCc1ccccc1)N1C(=O)c2ccccc2C1=O (stereo not drawn),i,2,-1,0,0,22
C/C(=N\Nc1cc(N2CCOCC2)ncn1)c1ccc(O)cc1,i,0,28*,0,-1,-8
CC(C)C(NC(=O)OCc1ccccc1)C(=O)NC(Cc1c[nH]c2ccccc12)C(=O)O (stereo not drawn),.,.,-1,.,.,.
SMILES,BH1578 lux ind,Yp Topo-I inh,TcdB inh,Mtb BioA inh,PfHsp40 rescue,DUSP3 inh
Cc1ccc(C)c(S(=O)(=O)N2CCN(c3nc(CN4CCOCC4)nc4sc(C)c(C)c34)CC2)c1,-1,15,0,-1,0,.
Cc1cccc(C2=NN(c3ccc(Br)cc3)[C@@H](C(=O)N3CCOC3=O)[C@@H]2C)c1,-1,-10,0,0,1,.
COc1ccc(CCn2c(C)ccc2C)cc1OC,.,.,.,.,.,9
COc1ccc2cnn(-c3ccccc3C)c(=O)c2c1OC,1,8,.,-1,136*,-10
Cc1ccc(NC(=O)CN(C)Cc2cccs2)cc1Cl,0,-1,2,1,0,10
CCCCN(C)C(=O)C1CCN(CCCc2ccccc2)CC1,0,25,-1,0,1,16
CSc1ccccc1OCc1cc(C(=O)N2CCN(Cc3nccn3C)CC2)no1,i,25,0,2,-1,-3
CC1CCC/C(=N\NC(=O)COc2ccccc2Cl)C1 (stereo not drawn),i,-2,1,11,-1,51*
CC/C(=C(/CC)c1ccc(O)cc1)c1ccc(O)cc1,1,-7,1,-2,107*,-8
C[C@@H](NC(=O)[C@H]1[C@H](CO)[C@H]2Cn3c(ccc(-c4ccccc4)c3=O)[C@@H]1N2C)c1ccccc1,.,.,1,2,.,.
Cc1onc(-c2ccccc2)c1C(=O)NNC(=S)NC(=O)c1ccc2c(c1)OCO2,-1,-5,1,0,48*,12
O=C(CCS(=O)(=O)c1ccccc1)Nc1nc2ccc(F)cc2s1,i,0,0,.,0,.
CCCn1c(=N)c(C(=O)NC2CCCC2)cc2c(=O)n3cccc(C)c3nc21,17*,12,.,-2,3,18
O=C(OCC#CCSc1nnc(-c2ccccc2)o1)c1cccs1,0,47,.,1,3,11
Cn1c(CSCc2ccc(F)cc2)n[nH]c1=S,i,4,-6,-1,-2,6
O=C(Nc1ccc(F)cc1)c1cc(S(=O)(=O)N2CCCCC2)ccc1F,i,3,1,2,4,-37
Cc1cc2ccccn2c1C(=O)c1ccc(N/N=C/c2ccc(C(=O)O)cc2)c([N+](=O)[O-])c1,i,-2,-1,.,0,83*
O=C(CSc1nc2ccccc2s1)N/N=C/c1cc([N+](=O)[O-])ccc1O,i,-1,0,.,190*,9
Cc1onc(-c2ccccc2Cl)c1C(=O)Nc1cnn(Cc2ccccc2)c1,0,4,13*,-1,0,16
COc1ccc(NC(=O)CN2CCN(CC(=O)Nc3ccc(F)cc3F)CC2)cc1,i,2,0,-1,44*,-35

# Screens as filed in PubChem.
